# Data: the supplement of paper PMC12350171
# Where a name gives a salt, the structure may show the parent alone. Values without a mark were called inactive.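 How the source made its calls: active = normalised median growth AUC below 0.1 of DMSO control; inactive = AUC 0.1 or higher.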
# Tested on: P. vulgatus RND KO
# Experiment: growth AUC normalised to DMSO control (median) (fraction of control); higher = less growth inhibition, active = hit call of the paper
# Details: 20 µM
# Summary of the method: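 For normalised area under the curve, growth curves were truncated at entry into stationary phase, integrated by the trapezoidal rule and divided against vehicle wells on the same plate. The curves came from strains passaged twice overnight without oxygen and then grown in mGAM in 96-well plates at a starting OD578 of 0.01. Each well held an approved-drug library compound at 20 μM with 1% DMSO, and OD578 was read hourly for 24 h in an anaerobic incubator. Values are medians of three biological replicates.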
# 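Further: active when median AUC fell below 0.1.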
row,Structure (SMILES),growth AUC normalised to DMSO control
1,CN(C)CCOC(c1ccccc1)c1ccccc1 [Diphenhydramine hydrochloride],1.01
2,COC(=O)C1=C(C#N)NC(C)=C(C(=O)OC(C)C)C1c1cccc([N+](=O)[O-])c1 (configuration not stated) [Nilvadipine],1.15
3,Nc1nc2n[nH]nc2c(=O)[nH]1 [Azaguanine-8],1.01
4,CCN(CC)CCOC(=O)C(Cc1cccc2ccccc12)CC1CCCO1 (configuration not stated) [Nafronyl oxalate],0.993
5,O=c1n(CCCN2CCN(c3cccc(Cl)c3)CC2)nc2ccccn12 [Trazodone hydrochloride],0.993
6,CCCOc1ccc(C(=O)OCCN(CC)CC)cc1N [Proparacaine hydrochloride],1.03
7,CN1CCCN(C(c2ccccc2)c2ccc(Cl)cc2)CC1 (configuration not stated) [Homochlorcyclizine dihydrochloride],0.972
8,CCCCOC(=O)c1ccc(N)cc1 [Butamben],1.03
9,OC(CCN1CCCCC1)(c1ccccc1)c1ccccc1 [Pridinol methanesulfonate salt],0.963
10,CCCNC(C)C(=O)Nc1ccccc1C (configuration not stated) [Prilocaine hydrochloride],0.99
11,COc1cccc2c1C(=O)c1c(O)c3c(c(O)c1C2=O)C[C@@](O)(C(=O)CO)C[C@@H]3O[C@H]1C[C@H](N)[C@H](O)[C@H](C)O1 [Doxorubicin hydrochloride],0.948
12,CCC(=O)OCC(=O)[C@@]1(OC(=O)CC)[C@H](C)C[C@H]2[C@H]3[C@H]([C@@H](O)C[C@@]21C)[C@@]1(C)C=CC(=O)C=C1C[C@H]3Cl [Alclometasone dipropionate],1.03
13,Nc1nc(N)nc(-c2cc(Cl)ccc2Cl)n1 [Irsogladine maleate],0.959
14,CC(C)(C)NCC(O)c1ccc(O)c(CO)c1 (configuration not stated) [Salbutamol],0.985
15,C[C@H](CCC(=O)O)[C@H]1CC[C@H]2[C@@H]3[C@@H](O)C[C@@H]4C[C@H](O)CC[C@]4(C)[C@H]3CC[C@]12C [Urosiol],1.02
16,OCCN1C[C@H](O)[C@@H](O)[C@H](O)[C@H]1CO [Miglitol],1

row,Structure (SMILES),growth AUC normalised to DMSO control
1,CCCC(CCC)C(=O)O [Valproic acid],1.06
2,CCOC(=O)c1ccc(N)cc1 [Benzocaine],1.04
3,CCSc1ccc2c(c1)N(CCCN1CCN(C)CC1)c1ccccc1S2 [Thiethylperazine maleate],1
4,COC(=O)Nc1nc2cc(C(=O)c3ccc(F)cc3)ccc2[nH]1 [Flubendazol],1.04
5,O=C(Cn1ccnc1[N+](=O)[O-])NCCO [Etanidazole],0.991
6,Cc1cccc(N(C)C(=S)Oc2ccc3ccccc3c2)c1 [Tolnaftate],1
7,CCC(C)n1ncn(-c2ccc(N3CCN(c4ccc(OCC5COC(Cn6cncn6)(c6ccc(Cl)cc6Cl)O5)cc4)CC3)cc2)c1=O (configuration not stated) [Itraconazole],1.1
8,C[C@]12C[C@H](O)[C@H]3[C@@H](CCC4=CC(=O)CC[C@@]43C)[C@@H]1CC[C@@H]2C(=O)CO [Corticosterone],1
9,Nc1c(Br)cc(Br)cc1CN[C@H]1CC[C@H](O)CC1 [Ambroxol hydrochloride],0.955
10,O=C(O)c1cn(C2CC2)c2cc(N3CCNCC3)c(F)cc2c1=O [Ciprofloxacin hydrochloride monohydrate],0.0296 (active)
11,OCCOCCN1CCN(C(c2ccccc2)c2ccc(Cl)cc2)CC1 (configuration not stated) [Hydroxyzine dihydrochloride],0.989
12,CN1CCC(OC(c2ccccc2)c2ccccc2)CC1 [Diphenylpyraline hydrochloride],0.994
13,NCc1ccc(S(N)(=O)=O)cc1 [Mafenide hydrochloride],0.963
14,O=C(O)CCc1nc(-c2ccccc2)c(-c2ccccc2)o1 [Oxaprozin],1
15,CCN(CC)CCNC(=O)c1cc(Br)c(N)cc1OC [Bromopride],1
16,CN(C/C=C/c1ccccc1)Cc1cccc2ccccc12 [Naftifine hydrochloride],0.996
